Some test systems named below: SR leukemia; RPMI-8226 leukemia; OVCAR-8 ovarian; OVCAR-5 ovarian; OVCAR-4 ovarian; SK-OV-3 ovarian; IGROV1 ovarian; OVCAR-3 ovarian; HS 578T breast; NCI/ADR-RES ovarian.
What all share (experiment): NCI-60 one-dose screen, 48 h (100 = growth as untreated, 0 = no growth, -100 = all killed)
What all share (conditions): 10 µM unless noted

Compounds without any hit were thinned out: in the full panel of roughly 83,000, 20% have a hit.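 Step 1: grow cells in 96-well plates. Step 2: add test compound at a single concentration. Step 3: incubate 48 h. Step 4: record percent growth.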 A number with no mark means an inactive call. Active and inactive are the calls of the source. Rule for the calls: active = growth percent below 10; inactive = the rest.

Take `C#CC#CC#CC#CC#CC#CC#CC#CC[C@H]1OC[C@H](COC(=O)O[C@@H](C(=O)O[C@H]2C[C@@]3(O)[C@@H](OC(=O)c4ccccc4)[C@@H]4[C@]5(OC(C)=O)CO[C@@H]5C[C@H](O)[C@@]4(C)C(=O)[C@H](OC(C)=O)C(=C2C)C3(C)C)[C@@H](NC(=O)c2ccccc2)c2ccccc2)O1`: the growth with SR leukemia was 25.8%; in the assay with RPMI-8226 leukemia, 16%; in the assay with OVCAR-8 ovarian, 52.7%; in the assay on OVCAR-5 ovarian, 38.4%; in the assay on OVCAR-4 ovarian, 60.7%; with SK-OV-3 ovarian it was 66.2%. Also, the growth in the assay on IGROV1 ovarian is 48.1%; with OVCAR-3 ovarian it was 15.7%; with HS 578T breast, 43.7%; in the assay with NCI/ADR-RES ovarian, 106%.

For the compound `S=c1[nH]c2cc(Cl)ccc2o1`, the growth with SR leukemia was 48.5%; in the assay with RPMI-8226 leukemia, 81.5%; with OVCAR-8 ovarian, 115%; with OVCAR-5 ovarian it was 92.5%; in the assay on OVCAR-4 ovarian, 103%; in the assay on SK-OV-3 ovarian, 108%. Moreover, the growth in the assay on IGROV1 ovarian was 118%; with OVCAR-3 ovarian, 114%; with HS 578T breast, 88.6%; in the assay on NCI/ADR-RES ovarian, 106%.

With `C#CC#CC#CC#CC#CC#CC#CC#CC[C@H]1OC[C@@H](COC(=O)O[C@@H](C(=O)O[C@H]2C[C@@]3(O)[C@@H](OC(=O)c4ccccc4)[C@@H]4[C@]5(OC(C)=O)CO[C@@H]5C[C@H](O)[C@@]4(C)C(=O)[C@H](OC(C)=O)C(=C2C)C3(C)C)[C@@H](NC(=O)c2ccccc2)c2ccccc2)O1`, the growth in the assay with SR leukemia is 25.9%; with RPMI-8226 leukemia it was 26%; with OVCAR-8 ovarian, 59.7%; in the assay with OVCAR-5 ovarian it was 47%; in the assay on OVCAR-4 ovarian, 68.3%; in the assay on SK-OV-3 ovarian it was 61.7%. The growth was 49.2% in the assay with IGROV1 ovarian, 22.6% in the assay on OVCAR-3 ovarian, 44.3% in the assay with HS 578T breast and 108% in the assay on NCI/ADR-RES ovarian.

In the case of `COc1cc(-c2nc(SCCC(C)C)nc(N3CCOCC3)c2C#N)cc(OC)c1OC`, the growth in the assay with SR leukemia was -10.1% (active); with RPMI-8226 leukemia, 90.3%; in the assay on OVCAR-8 ovarian, 43.1%; in the assay with OVCAR-5 ovarian, 102%; with OVCAR-4 ovarian, -25.2% (active); in the assay on SK-OV-3 ovarian it was 88.6%. For the same compound, the growth was 79.6% with IGROV1 ovarian, -33.3% (active) with OVCAR-3 ovarian, 76.7% with HS 578T breast and 79% with NCI/ADR-RES ovarian.

Turning to `O=C1/C(=C/c2ccccc2[N+](=O)[O-])COc2ccc(O)cc21`, the growth in the assay with SR leukemia is 22.2%; in the assay on RPMI-8226 leukemia it was 3.29% (active); in the assay with OVCAR-8 ovarian, 6.3% (active); with OVCAR-5 ovarian it was -19% (active); with OVCAR-4 ovarian, 15.6%; in the assay with SK-OV-3 ovarian it was 77.7%. In addition, the growth in the assay on IGROV1 ovarian is -0.209% (active); in the assay with OVCAR-3 ovarian it was 7.73% (active); in the assay with HS 578T breast, 5.1% (active); in the assay on NCI/ADR-RES ovarian, 2.55% (active).

In the case of `CCOC(=O)C1CCN(c2ccc(N3C[C@@H](CNCc4ccc(C(=N)N)cc4)OC3=O)cc2)CC1`, the growth with SR leukemia is 98.2%; in the assay with RPMI-8226 leukemia, 96.2%; in the assay on OVCAR-8 ovarian, 101%; with OVCAR-5 ovarian, 94.3%; in the assay on OVCAR-4 ovarian, 105%; in the assay with SK-OV-3 ovarian, 104%. Moreover, the growth was 101% with IGROV1 ovarian, 113% in the assay on OVCAR-3 ovarian, 102% in the assay with HS 578T breast and 105% with NCI/ADR-RES ovarian.

As to `CCCCSCC(=O)c1ccccc1`, the growth in the assay with SR leukemia is 88.3%; in the assay on RPMI-8226 leukemia it was 106%; with OVCAR-8 ovarian it was 94.2%; in the assay with OVCAR-5 ovarian, 95.2%; in the assay with OVCAR-4 ovarian, 100%; in the assay with SK-OV-3 ovarian, 81.4%. In addition, the growth in the assay with IGROV1 ovarian is 99.3%; with OVCAR-3 ovarian, 99.3%; in the assay on HS 578T breast, 110%; in the assay with NCI/ADR-RES ovarian, 97.9%.

Turning to `CCOC(=O)c1c(C)nc2ccccc2c1/C=C/c1ccc(OC)cc1`, the growth in the assay on SR leukemia was 56.6%; with RPMI-8226 leukemia it was 41.8%; in the assay on OVCAR-8 ovarian, 57.6%; in the assay with OVCAR-5 ovarian, 89.1%; in the assay with OVCAR-4 ovarian it was 54.6%; in the assay on SK-OV-3 ovarian, 76.1%. Also, the growth in the assay on IGROV1 ovarian is 66%; in the assay with OVCAR-3 ovarian it was 73.9%; in the assay with HS 578T breast, 81.6%; in the assay with NCI/ADR-RES ovarian it was 31.2%.

As to `COc1ccc(-c2cc(-c3cc(OC)c(OC)c(OC)c3)c(C#N)c(=O)n2CCCCCC(=O)NO)cc1`, the growth is 78.2% in the assay with SR leukemia; 72.8% with RPMI-8226 leukemia; 87% with OVCAR-8 ovarian; 108% in the assay with OVCAR-5 ovarian; 100% in the assay on OVCAR-4 ovarian; 122% with SK-OV-3 ovarian. In addition, the growth with IGROV1 ovarian is 101%; in the assay with OVCAR-3 ovarian it was 101%; in the assay with HS 578T breast, 85.2%; in the assay on NCI/ADR-RES ovarian it was 96.1%.

Take `O=C(Cn1cc(CN2C(=O)c3ccccc3S2(=O)=O)nn1)Nc1cccc(Cl)c1`: the growth in the assay with SR leukemia was 113%; with RPMI-8226 leukemia, 104%; in the assay on OVCAR-8 ovarian, 113%; with OVCAR-5 ovarian it was 112%; with OVCAR-4 ovarian, 109%; with SK-OV-3 ovarian, 79.3%. Further, the growth in the assay on IGROV1 ovarian was 108%; in the assay with OVCAR-3 ovarian it was 106%; with HS 578T breast, 107%; with NCI/ADR-RES ovarian, 93.1%.

Turning to `CC12CCC(/C(=C/NNc3ccc([N+](=O)[O-])cc3[N+](=O)[O-])C1=O)C2(C)C` (stereo not given), the growth was 56.5% in the assay with SR leukemia; 73.8% in the assay with RPMI-8226 leukemia; 72.7% in the assay on OVCAR-8 ovarian; 74.5% in the assay with OVCAR-5 ovarian; 74.2% in the assay on OVCAR-4 ovarian; 89.6% with SK-OV-3 ovarian. Further, the growth in the assay with IGROV1 ovarian was 68.6%; in the assay on OVCAR-3 ovarian, 87.4%; with HS 578T breast, 110%; in the assay on NCI/ADR-RES ovarian, 76.5%.

On to `Fc1ccc(COc2ccc(Nc3ncnc4sc5c(c34)CCCC5)cc2)cc1`, for which the growth with SR leukemia is 95.8%; in the assay with RPMI-8226 leukemia, 79.4%; with OVCAR-8 ovarian, 101%; in the assay with OVCAR-5 ovarian, 112%; with OVCAR-4 ovarian, 110%; in the assay on SK-OV-3 ovarian, 92.6%. The growth was 95.3% with IGROV1 ovarian, 93.2% with OVCAR-3 ovarian, 98.8% in the assay with HS 578T breast and 95.9% in the assay on NCI/ADR-RES ovarian.

In the case of `NC(=S)N/N=C/c1cn(-c2ccccc2)nc1-c1cc2ccccc2oc1=O`, the growth is 12.2% in the assay with SR leukemia; 33.4% with RPMI-8226 leukemia; 64.5% in the assay with OVCAR-8 ovarian; 88.1% in the assay with OVCAR-5 ovarian; 79.2% with OVCAR-4 ovarian; 83.2% in the assay on SK-OV-3 ovarian. Further, the growth was 46.7% with IGROV1 ovarian, 34.4% in the assay on OVCAR-3 ovarian, 64.4% in the assay with HS 578T breast and 48.6% in the assay with NCI/ADR-RES ovarian.
